Several values for one entry are separate records, joined by “and”; a condition that tells them apart may be missing. Equal values may be shown once. A number with no mark means an inactive call. Results filed as inconclusive are left out. A call without a number means that no potency is given here. Activity calls are given as the source filed them. Unless noted, the call rests on the fitted dose curve; in most records, active means well fitted curve in the direction sought with a large enough effect; inconclusive means small, poorly fitted or top-dose-only effect, or another doubt; inactive means no such curve, though single readings can be large; an effect the other way counts as inactive or inconclusive.
What was measured:
[1] = target: Thyroid hormone receptor beta (Homo sapiens) (UniProt P10828); assay: qHTS assay for small molecule agonists of thyroid hormone receptor beta signaling (AID 588545; calls by dose curve)
In short: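 Efficacy and EC50 values derive from Hill fits of qHTS titration data, normalized to 10 nM T3 and DMSO-only wells. HEK 293 reporter cells were stimulated for 18 hrs at 37 C, with beta-lactamase activity measured by CCF4 fluorescence.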

[2] = qHTS assay for environmental chemicals that activate the Aryl hydrocarbon Receptor (AhR) signaling pathway (AID 651777); conditions: 1A2-DRE human hepatoma cells, luciferase, 24 h; activation: active compounds read high; further: nearly all actives have a fitted effect of over 15% in size
In short: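 1A2-DRE human hepatoma reporter line; 1,200 cells/well; cmpd or DMSO 24 h, 37 C/5% CO2; One-Glo 30 min RT; luciferase lum.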

[3] = target: Nuclear receptor subfamily 1 group I member 2 (Rattus norvegicus) (UniProt Q9R1A7); assay: qHTS assay for small molecule activators of the rat pregnane X receptor (rPXR) signaling pathway (AID 651751; call rule not given here); conditions: rPXR reporter cells, luciferase (One-Glo), 24 h
[4] = Cell Viability - LYMP2-001 (AID 921); further: nearly all actives have a fitted effect of over 70% in size; further: potency means the concentration at half of the fitted maximal effect
In short: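 Steps: seed 2500 lymphoblastoid cells/well; 5 hr, 37 C; add compound; 24 hr, 37 C; CellTiter-Glo reagent, 30 min room temperature; read luminescence. Concentration-response modeled by Hill equation for AC50.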

[5] = MultiTox-Fluor Cytotoxicity Assay - LYMP1-002 - Dead Cells (AID 960); further: nearly all actives have a fitted effect of over 60% in size; further: potency means the concentration at half of the fitted maximal effect
In short: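 LYMP1-002 cells 2500/well; 5 hr 37 C pre-incubation; compound 16 hr 37 C; MultiTox-Fluor reagent 60 min RT; dead-cell fluor Ex/Em 485/520. Norm. to DMSO (0%) vs 15 uM tetraoctylammonium bromide (100%); Hill AC50.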

[6] = Cell Viability - LYMP2-005 (AID 967); further: potency means the concentration at half of the fitted maximal effect
In short: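 Acute cytotoxicity is scored as a concentration-dependent drop in intracellular ATP in human lymphoblastoid LYMP2-005 cells after 24 h compound treatment. ATP is quantified by luciferase luminescence, and AC50 is derived by Hill-equation modelling.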

[7] = Cell Viability - LYMP2-008 (AID 980); further: nearly all actives have a fitted effect of over 60% in size; further: potency means the concentration at half of the fitted maximal effect
In short: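 qHTS, human lymphoblastoid line, 2500 cells/well; 5 hr preincubation, 24 hr compound, 37 C. CellTiter-Glo ATP luminescence. AC50 via Hill equation. Tetraoctylammonium bromide positive control.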

[8] = Cell Viability - LYMP2-012 (AID 982);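 further: cellular ATP by luciferase luminescence where a drop means cytotoxicity; cells exposed to compound for one day before reading; nearly all actives have a fitted effect of over 55% in size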; further: potency means the concentration at half of the fitted maximal effect
[9] = Cell Viability - LYMP2-016 (AID 984);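 further: cells exposed to compound for 24 hours at 37 °C; nearly all actives have a fitted effect of over 55% in size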; further: potency means the concentration at half of the fitted maximal effect
In short: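 Cells were seeded at 2500 per well and rested 5 hr before a 24 hr compound exposure at 37 C. Viability was then gauged as cellular ATP by luciferase luminescence, with AC50 values fitted to the Hill equation.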

[10] = Cell Viability - LYMP2-018 (AID 985); further: nearly all actives have a fitted effect of over 50% in size; further: potency means the concentration at half of the fitted maximal effect
In short: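 Luminescent ATP signal (CellTiter-Glo, read after 30 min at room temperature) reports viable cells after 24 hr compound treatment at 37 C. Concentration-response data were fitted to the standard Hill equation for AC50.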

[11] = Cell Viability - LYMP2-020 (AID 986); further: nearly all actives have a fitted effect of over 55% in size; further: potency means the concentration at half of the fitted maximal effect
In short: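 Luminescent ATP signal (CellTiter-Glo, 30 min at room temperature) is the read-out after 24 h compound treatment of lymphoblastoid cells at 37 C. AC50 values come from Hill-equation fits across concentrations.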

[12] = Cell Viability - LYMP2-022 (AID 987); further: nearly all actives have a fitted effect of over 55% in size; further: potency means the concentration at half of the fitted maximal effect
In short: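 qHTS: human lymphoblastoid cells 2500/well; 5 hr 37 C; cpd added; 24 hr 37 C; CellTiter-Glo, 30 min RT; luminescence. AC50 via Hill fit; tetraoctylammonium bromide positive ctrl.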

[13] = Cell Viability - LYMP2-024 (AID 988); further: nearly all actives have a fitted effect of over 60% in size; further: potency means the concentration at half of the fitted maximal effect
In short: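 Steps: seed 2500 cells/well, 5 hr 37 C; add compound, 24 hr 37 C; add CellTiter-Glo, 30 min room temperature; read luminescence. AC50 derived by Hill modelling of concentration-dependent ATP loss.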

[14] = target: Vitamin D3 receptor (Homo sapiens) (UniProt P11473); assay: qHTS assay for small molecule antagonists of vitamin D receptor signaling (AID 588541; calls by dose curve;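 further: receptor activated by calcitriol during compound treatment; series mostly up to about 77 µM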)
In short: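 Antagonist-mode beta-lactamase reporter assay: HEK293T VDR-UAS-bla cells were exposed to titrated compound alongside 1-alpha,25-dihydroxyvitamin D3 at 3 nM final for 16 h. Values were normalized to the 50 nM agonist control and DMSO basal, with IC50 and efficacy from Hill equation fits.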

[15] = qHTS assay for small molecule disruptors of the mitochondrial membrane potential - 1 hr assay (AID 651754; calls by dose curve; further: nearly all actives have a fitted effect of over 35% in size; further: potency means the concentration at half of the fitted maximal effect)
In short: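 HepG2, 2,000 cells/well, overnight attachment; cpd or DMSO 1 hr, 37C/5% CO2; Mito-MPS dye 30 min, 37C; fluorescence monomer (490/535) and aggregate (540/590).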

[16] = target: Nuclear receptor ROR-gamma (Homo sapiens) (UniProt P51449); assay: qHTS assay for small molecule antagonists of the retinoid-related orphan receptor gamma (ROR-gamma) signaling pathway (AID 651802); further: nearly all actives have a fitted effect of over 60% in size; further: potency means the concentration at half of the fitted maximal effect
In short: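 CHO, TET-inducible ROR + RORE-LUC reporter, 1536-well qHTS. Compound pinned, doxycycline added, 16hr 37C/5% CO2. ONE-Glo, 30 min RT, luminescence; signal drop scored as antagonism.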

[17] = qHTS assay for small molecule antagonists of the retinoid-related orphan receptor gamma (ROR-gamma) signaling pathway - cell viability counter screen (AID 720652; active means well fitted curve in the direction sought with a large enough effect in the repeat runs; an effect the other way counts as inactive or inconclusive;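 further: compound exposure lasted 16 hr before ATP read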; further: potency means the concentration at half of the fitted maximal effect)
In short: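 Luminescence from CellTiter-Glo after 30 min at room temperature reported cellular ATP as the cytotoxicity measure. Cells were the CHO reporter line with doxycycline-induced ROR-gamma expression, exposed to compound for 16 hr at 37 C.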

[18] = target: Vitamin D3 receptor (Homo sapiens) (UniProt P11473); assay: qHTS assay for small molecule agonists of vitamin D receptor signaling (AID 588543; calls by dose curve)
In short: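 Reporter cells (HEK293T, VDR-UAS-bla) were seeded in medium with 2% charcoal-stripped serum and incubated 5 h, then compounds in concentration series were added for 16 h at 37 °C. Stimulation was scaled between DMSO basal and 50 nM 1α,25-dihydroxyvitamin D3.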

[19] = qHTS assay for small molecule activators of the human pregnane X receptor (PXR) signaling pathway (AID 720659; call rule not given here)

Sequence of Vitamin D3 receptor (Homo sapiens) (P11473 whole entry, looked up): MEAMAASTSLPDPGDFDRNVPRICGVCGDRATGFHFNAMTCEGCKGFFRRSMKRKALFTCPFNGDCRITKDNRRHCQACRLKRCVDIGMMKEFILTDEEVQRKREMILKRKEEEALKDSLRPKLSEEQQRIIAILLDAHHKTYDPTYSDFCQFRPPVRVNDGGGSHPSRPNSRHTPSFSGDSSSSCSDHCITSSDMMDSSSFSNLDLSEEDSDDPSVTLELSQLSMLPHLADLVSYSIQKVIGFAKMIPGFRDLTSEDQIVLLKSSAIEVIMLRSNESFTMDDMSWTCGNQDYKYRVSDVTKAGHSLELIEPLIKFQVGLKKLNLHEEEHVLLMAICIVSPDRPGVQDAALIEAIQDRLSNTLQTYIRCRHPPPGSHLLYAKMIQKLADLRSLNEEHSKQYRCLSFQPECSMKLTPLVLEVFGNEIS
Sequence of Nuclear receptor subfamily 1 group I member 2 (Rattus norvegicus) (Q9R1A7 whole entry, looked up): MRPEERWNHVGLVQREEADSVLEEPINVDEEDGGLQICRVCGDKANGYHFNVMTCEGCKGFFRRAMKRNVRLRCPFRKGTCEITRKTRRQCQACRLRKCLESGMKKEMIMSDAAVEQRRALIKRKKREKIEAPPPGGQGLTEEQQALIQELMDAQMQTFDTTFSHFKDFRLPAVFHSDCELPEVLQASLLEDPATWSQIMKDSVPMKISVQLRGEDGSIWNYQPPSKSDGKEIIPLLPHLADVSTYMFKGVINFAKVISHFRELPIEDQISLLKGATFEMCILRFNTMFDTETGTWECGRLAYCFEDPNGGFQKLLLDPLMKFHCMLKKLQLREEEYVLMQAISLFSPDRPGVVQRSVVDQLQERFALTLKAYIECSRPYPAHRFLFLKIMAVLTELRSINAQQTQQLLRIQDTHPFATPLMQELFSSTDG
Sequence of Thyroid hormone receptor beta (Homo sapiens) (P10828 whole entry, looked up): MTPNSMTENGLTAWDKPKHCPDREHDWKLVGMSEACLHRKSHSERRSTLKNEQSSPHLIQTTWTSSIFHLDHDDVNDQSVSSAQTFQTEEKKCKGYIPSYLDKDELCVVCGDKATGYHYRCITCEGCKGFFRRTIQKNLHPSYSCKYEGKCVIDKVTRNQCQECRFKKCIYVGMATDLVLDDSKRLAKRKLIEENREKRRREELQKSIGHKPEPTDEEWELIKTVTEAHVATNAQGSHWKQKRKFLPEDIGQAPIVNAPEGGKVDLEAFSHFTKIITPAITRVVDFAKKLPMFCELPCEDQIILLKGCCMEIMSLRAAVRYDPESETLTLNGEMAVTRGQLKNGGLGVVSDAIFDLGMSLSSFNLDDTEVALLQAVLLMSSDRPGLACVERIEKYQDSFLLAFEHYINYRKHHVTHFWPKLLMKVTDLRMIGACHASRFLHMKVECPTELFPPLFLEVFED
Sequence of Nuclear receptor ROR-gamma (Homo sapiens) (P51449 whole entry, looked up): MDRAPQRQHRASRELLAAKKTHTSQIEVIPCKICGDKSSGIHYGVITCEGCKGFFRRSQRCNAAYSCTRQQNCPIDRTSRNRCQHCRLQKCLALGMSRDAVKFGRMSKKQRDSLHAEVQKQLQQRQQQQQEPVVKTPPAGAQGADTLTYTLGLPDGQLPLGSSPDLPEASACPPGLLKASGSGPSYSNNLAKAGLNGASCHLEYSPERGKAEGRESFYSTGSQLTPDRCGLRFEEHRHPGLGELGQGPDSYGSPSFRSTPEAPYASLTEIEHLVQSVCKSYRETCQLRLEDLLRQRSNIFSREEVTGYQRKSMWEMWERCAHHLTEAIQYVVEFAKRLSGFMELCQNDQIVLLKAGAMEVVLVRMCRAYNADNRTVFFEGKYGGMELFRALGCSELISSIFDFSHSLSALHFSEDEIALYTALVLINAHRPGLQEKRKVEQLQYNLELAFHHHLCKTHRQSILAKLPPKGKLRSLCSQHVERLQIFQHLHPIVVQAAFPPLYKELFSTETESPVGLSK

C=CC(=O)OCC(CO)(COC(=O)C=C)COC(=O)C=C
outcome [1]: inactive
activation [2]: 2.52% and -1.81%
max response [3]: -14.2%

CCCCCCCC[N+](CCCCCCCC)(CCCCCCCC)CCCCCCCC
Potency [4]: 3.98 µM (active)
Potency [5]: 3.16 µM (active)
Potency [6]: 7.94 µM (active)
Potency [7]: 3.98 µM (active)
Potency [8]: 3.98 µM (active)
Potency [9]: 5.01 µM (active)
Potency [10]: 5.01 µM (active)
Potency [11]: 5.01 µM (active)
Potency [12]: 3.16 µM (active)
Potency [13]: 3.98 µM (active)
Potency [14]: inactive
Potency [15]: 3.35 µM (active)
activation [2]: -8.33%
Potency [16]: 1.5 µM (active)
Potency [17]: 9.44 µM (active)

CNc1ccc(O)cc1
Potency [4]: 3.16 µM (active)
Potency [6]: 5.01 µM (active)
Potency [7]: 7.94 µM (active)
Potency [8]: 3.98 µM (active)
Potency [9]: 7.94 µM (active)
Potency [10]: 5.01 µM (active)
Potency [11]: 3.98 µM (active)
Potency [12]: 3.16 µM (active)
Potency [13]: 2.51 µM (active)
outcome [18]: inactive
outcome [1]: inactive
activation [2]: 7.98%
max response [3]: -0.134%
outcome [19]: inactive

O=C=Nc1ccc(Cc2ccc(N=C=O)cc2)cc1
Potency [4]: inactive
Potency [6]: inactive
Potency [7]: inactive
Potency [8]: inactive
Potency [9]: inactive
Potency [10]: inactive
Potency [11]: inactive
Potency [12]: inactive
Potency [13]: inactive
Potency [14]: inactive
outcome [18]: inactive
outcome [1]: inactive
Potency [15]: inactive
Potency [16]: inactive
Potency [17]: inactive
max response [3]: 1.83% and 4.61%
outcome [19]: inactive

CC/C(=C(\c1ccccc1)c1ccc(OCCN(C)C)cc1)c1ccc(O)cc1
outcome [18]: inactive
Potency [15]: inactive
activation [2]: -5.29%

C/C=C1\C(=O)C[C@H]2[C@@H]3CCC4=CC(=O)CC[C@]4(C)[C@H]3CC[C@]12C
Potency [5]: 25.1 µM (active)
Potency [6]: inactive
outcome [1]: inactive
Potency [15]: inactive
activation [2]: -0.115%
Potency [16]: 33.5 µM (active)

O=C(OCC(COC(=O)c1ccccc1)(COC(=O)c1ccccc1)COC(=O)c1ccccc1)c1ccccc1
Potency [4]: inactive
Potency [6]: inactive
Potency [7]: inactive
Potency [8]: inactive
Potency [9]: inactive
Potency [10]: inactive
Potency [11]: inactive
Potency [12]: inactive
Potency [13]: inactive
activation [2]: -0.471%
Potency [16]: inactive
Potency [17]: inactive
outcome [19]: inactive

c1ccc2c(c1)ccc1cc3c(ccc4ccccc43)cc12
Potency [4]: inactive
Potency [5]: inactive
Potency [6]: inactive
Potency [7]: inactive
Potency [8]: inactive
Potency [9]: inactive
Potency [10]: inactive
Potency [11]: inactive
Potency [12]: inactive
Potency [13]: inactive
Potency [15]: inactive
Potency [17]: inactive
outcome [19]: inactive

CN(C)c1ccc(C2(c3ccc(N(C)C)cc3)OC(=O)c3cc(N(C)C)ccc32)cc1
Potency [4]: inactive
Potency [7]: inactive
Potency [8]: inactive
Potency [9]: inactive
Potency [10]: inactive
Potency [11]: inactive
Potency [12]: inactive
Potency [13]: inactive
Potency [14]: inactive
activation [2]: -0.148%
Potency [16]: inactive
Potency [17]: inactive
max response [3]: -2.55%
outcome [19]: inactive

Source: PubChem BioAssay (NCATS)
